Assay results taken from PubChem BioAssay (NCATS).
Several values for one entry are separate records, joined by “and”; a condition that tells them apart may be missing. Identical values can stand only once. Records with an inconclusive call do not appear. Activity calls are given as the source filed them. Unless noted, calls come from the whole dose curve; as a rule, active = well fitted curve in the direction sought with a large enough effect; inconclusive = small, poorly fitted or top-dose-only effect, or another doubt; inactive = no such curve, though single readings can be large; an effect the other way counts as inactive or inconclusive.

Legend:
[1] = Cell Viability - SH-SY5Y (AID 544); conditions: SH-SY5Y neuroblastoma cell viability; viability change, negative = cytotoxic: at 92.2 µM (top of the series);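 note: cells exposed to compound for 40 hours; nearly all actives have a fitted effect of over 55% in size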
Summary of the method: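 Cytotoxicity measured via ATP-dependent luciferase luminescence (CellTiter-Glo) following 40 h, 37 °C exposure of 1500 SH-SY5Y cells per well. Concentration-response data were fitted with the standard Hill equation to give AC50.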

[2] = Cell Viability - Mesenchymal (AID 546);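 note: cells exposed to compound for 40 hours before reading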
Summary of the method: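 Human renal mesenchymal cells (glomerulus-derived), 1000 cells/well, 5 hr 37 °C pre-incubation; compound 40 hr, 37 °C; CellTiter-Glo, 20 min RT; luminescence; AC50 via Hill equation.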

[3] = Cellular Toxicity (caspase-3) HUV-EC-C (AID 656)
Summary of the method: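 HUV-EC-C endothelial cells, 1000/well, were pre-incubated 5 hr at 37°C, then exposed to compounds for 16 hr at 37°C. Caspase-Glo 3/7 luminescence was read after 20 min at room temperature. AC50 came from Hill fits, normalized to DMSO and 100 uM tamoxifen.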

[4] = Cellular Toxicity (caspase-3) SHSY5Y (AID 657)
Summary of the method: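 SH-SY5Y human neuroblastoma cells (1500/well) were treated with compounds for 16 h at 37 °C, then Caspase-Glo 3/7 luminescence was read after 1 h at room temperature. Data normalized to DMSO and 10 uM staurosporine; AC50 from Hill fits.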

[5] = Cellular Toxicity (caspase-3) BJ (AID 658);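 note: 0% = DMSO basal and 100% = 10 µM staurosporine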
Summary of the method: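 qHTS, BJ fibroblasts, 1000 cells/well; 5 hr preincubation, 16 hr compound, 37 °C; Caspase-Glo 3/7 reagent, 1 hr RT; luminescence. DMSO = 0%, 10 uM staurosporine = 100%. Hill-equation AC50.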

[6] = Cellular Toxicity (caspase-3) H-4-II-E (AID 663); conditions: Potency: caspase-3 activation;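 note: cells exposed to compound for 16 hr before readout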
Summary of the method: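 H-4-II-E rat hepatoma, 1500 cells/well, 5 hr settle at 37 °C; compound 16 hr, 37 °C, complete medium; Caspase-Glo 3/7, 20 min RT; luminescence. DMSO = 0%, 100 uM tamoxifen = 100%; Hill-equation AC50.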

[7] = Cellular Toxicity (caspase-3) Hek293 (AID 664); conditions: HEK293 caspase-3 activation, DMSO = 0%, 100 µM tamoxifen = 100%; at 92.2 µM (top of the series);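 note: cells exposed to compound for 16 h at 37 °C before readout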
Summary of the method: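 Concentration-response qHTS: caspase 3/7 activation measured by luminescent aminoluciferin substrate cleavage after 16 h compound exposure of Hek 293 cells. AC50 from Hill equation, with DMSO as basal and 100 uM tamoxifen as 100%.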

[8] = Cellular Toxicity (caspase-3) NIH 3T3 (AID 666);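 note: caspase signal read after 16 h compound exposure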; note: potency is the fitted concentration of half-maximal effect;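 for caspase-3 activation: 0% = DMSO basal and 100% = 100 µM tamoxifen stimulation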
Summary of the method: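 Caspase-Glo 3/7 luminescence reported caspase activation in 1000 NIH 3T3 cells/well after 16 h compound exposure at 37 C. DMSO set basal and 100 uM tamoxifen set 100% stimulation; concentration-response modeled with the Hill equation for AC50.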

[9] = Cell Viability - LYMP2-019 (AID 973);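 note: 0% = DMSO alone and full effect = 92 µM tetraoctylammonium bromide; nearly all actives have a fitted effect of over 55% in size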
Summary of the method: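 AC50 values come from Hill-equation fits of luminescent intracellular ATP (CellTiter-Glo, 30 min, room temperature) following 24 h compound exposure at 37 C. Cells: LYMP2-019 lymphoblastoid line, 2500 per well, in complete culture medium.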

[10] = Cell Viability - LYMP2-023 (AID 975);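 note: cellular ATP measured by luciferase luminescence as viability proxy; plate controls were DMSO only for no effect and 92 µM tetraoctylammonium bromide control for full effect; nearly all actives have a fitted effect of over 55% in size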
Summary of the method: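 Intracellular ATP, read by CellTiter-Glo luminescence, reports viability after 24 hr compound exposure at 37 C. 2500 lymphoblastoid cells/well (LYMP2-023) seeded 5 hr beforehand; Hill fits give AC50; positive control tetraoctylammonium bromide.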

[11] = Cell Viability - LYMP2-022 (AID 987);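 note: 0% = DMSO alone and full effect = tetraoctylammonium bromide at 92 µM; nearly all actives have a fitted effect of over 55% in size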
Summary of the method: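 Cytotoxicity read as decreased cellular ATP (CellTiter-Glo luminescence, 30 min room temperature) after 24 hours compound exposure of 2500 lymphoblastoid LYMP2-022 cells/well at 37 C. Concentration-response data fitted with standard Hill equation for AC50.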

[12] = Cell Viability - LYMP1-002 - Assay at 40 hr (AID 994);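 note: 0% = DMSO only and full inhibition = 92 µM tetraoctylammonium bromide; nearly all actives have a fitted effect of over 60% in size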
Summary of the method: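 Cytotoxicity was read as loss of cellular ATP (CellTiter-Glo luminescence) after 40 hr compound exposure at 37 C of 2500 LYMP1-002 lymphoblastoid cells per well. Concentration-response data were fitted with the standard Hill equation to give AC50.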

[13] = target: Thyroid hormone receptor beta (Homo sapiens) (UniProt P10828); assay: qHTS assay for small molecule antagonists of thyroid hormone receptor beta signaling (AID 588547; active = well fitted inhibition curve with a large enough effect in the signal ratio, with a control signal flat, not every such curve was filed as active; the % refers to the signal ratio;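 note: cells stimulated with 0.4 nM T3 agonist during compound exposure; % is set by controls: 0 for no effect and ±100 for the full control effect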); conditions: TR-UAS-bla HEK293, beta-lactamase ratio, antagonist mode, 18 h
Summary of the method: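 TR-UAS-bla GripTite HEK293 cells in 2% charcoal/dextran FBS medium; compounds 0.59 nM to 92 uM with T3 at 0.4nM final, 18 h at 37 C. Beta-lactamase read by CCF4 fluorescence (460/530 nm); Hill fits gave IC50 and efficacy.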

[14] = qHTS assay for small molecule activators of the p53 signaling pathway (AID 651743; active = well fitted activation curve with a large enough effect in the signal ratio, not every such curve was filed as active; the % refers to the signal ratio; note: % of control where 0% means no effect); conditions: HCT-116 p53RE-bla, beta-lactamase FRET ratio, 16 h; activation: stronger effect = higher value
Summary of the method: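 Following 16 hours of compound exposure at 37 C, HCT-116 cells bearing the p53RE-bla reporter were loaded with LiveBLAzer B/G FRET substrate for 2 hours at room temperature and fluorescence intensity was recorded.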

[15] = qHTS assay for small molecule disruptors of the mitochondrial membrane potential - 1 hr assay (AID 651754; calls by dose curve; note: nearly all actives have a fitted effect of over 35% in size; note: potency is the fitted concentration of half-maximal effect)
Summary of the method: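 Mitochondrial potential in living HepG2 cells after 1 hr compound treatment at 37C was read with Mito-MPS dye added for a further 30 min. Red aggregate and green monomer fluorescence were measured; loss of potential leaves dye as cytoplasmic monomers.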

[16] = target: Peroxisome proliferator-activated receptor alpha (Homo sapiens) (UniProt Q07869); assay: qHTS assay for small molecule agonists of the peroxisome proliferator-activated receptor alpha (PPARalpha) signaling pathway (AID 651778); conditions: PathHunter PPARalpha complementation, chemiluminescence, 6 h; stronger effect = higher value; note: % of control where 0% means no effect
Summary of the method: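 Enzyme-fragment complementation assay in which ligand-bound PPARalpha translocates and forms an active enzyme that generates chemiluminescence. Cells were plated overnight, exposed to compound for 6 hr at 37 C, and then given detection reagent for 60 min at room temperature.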

[17] = Cell Viability - NIH 3T3 (AID 541); conditions: NIH 3T3 cell viability, qHTS; activity change, negative = cytotoxicity: at 92.2 µM (top of the series);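 note: cells exposed to compound for 40 hours; nearly all actives have a fitted effect of over 25% in size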; note: potency is the fitted concentration of half-maximal effect;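 for activity change, negative = cytotoxicity: plate controls were DMSO alone for no effect and tamoxifen positive control for full effect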
Summary of the method: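 Intracellular ATP (CellTiter-Glo luminescence, 20 min at room temperature) measured after 40 hr compound exposure at 37 °C of 1000 NIH 3T3 mouse fibroblasts/well in complete medium; AC50 derived by Hill-equation modelling of qHTS concentration-response curves.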

[18] = Cellular Toxicity (caspase-3) Mesangial (AID 660);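 note: combined caspase 3 and 7 activity read by Caspase-Glo luminescence; cells exposed to compound for 16 h before the caspase read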
Summary of the method: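 Caspase 3/7 activation measured by Caspase-Glo 3/7 luminescence (20 min, room temperature) following 16 h exposure of mesangial cells (1000/well); AC50 from Hill-equation fit, normalized to DMSO and 100 uM tamoxifen.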

[19] = Cell Viability - LYMP1-002 - Assay at 24 hr (AID 993); note: % is set by controls: 0 for no effect and ±100 for the full control effect
Summary of the method: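 qHTS cytotoxicity at 24 h: CellTiter-Glo ATP luminescence in lymphoblastoid line LYMP1-002 incubated with compound at 37 °C. Concentration-response modeled with the Hill equation for AC50; tetraoctylammonium bromide served as positive control.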

[20] = qHTS assay for small molecule disruptors of the mitochondrial membrane potential - 5 hr assay (AID 651755; calls by dose curve; note: nearly all actives have a fitted effect of over 40% in size; note: potency is the fitted concentration of half-maximal effect)
Summary of the method: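 Read-out: ratiometric Mito-MPS fluorescence, green monomer (ex 490/em 535) vs red mitochondrial aggregate (ex 540/em 590). HepG2 cells treated 5 hr at 37C before 30 min dye loading.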

Peroxisome proliferator-activated receptor alpha (Homo sapiens), sequence (Q07869 whole entry, looked up, the tested form may be a part): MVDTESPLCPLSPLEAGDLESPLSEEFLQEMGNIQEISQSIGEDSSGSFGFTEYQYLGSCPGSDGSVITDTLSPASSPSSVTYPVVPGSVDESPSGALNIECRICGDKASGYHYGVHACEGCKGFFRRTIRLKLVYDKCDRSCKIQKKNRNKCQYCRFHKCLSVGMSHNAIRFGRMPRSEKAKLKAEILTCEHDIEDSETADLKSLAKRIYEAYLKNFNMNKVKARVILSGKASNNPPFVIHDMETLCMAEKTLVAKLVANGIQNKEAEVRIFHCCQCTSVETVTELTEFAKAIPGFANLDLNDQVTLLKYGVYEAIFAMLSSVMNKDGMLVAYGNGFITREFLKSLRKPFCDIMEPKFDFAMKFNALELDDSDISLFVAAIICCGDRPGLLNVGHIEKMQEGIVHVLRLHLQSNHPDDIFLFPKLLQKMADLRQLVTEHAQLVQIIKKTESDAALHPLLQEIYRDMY
Thyroid hormone receptor beta (Homo sapiens), sequence (P10828 whole entry, looked up): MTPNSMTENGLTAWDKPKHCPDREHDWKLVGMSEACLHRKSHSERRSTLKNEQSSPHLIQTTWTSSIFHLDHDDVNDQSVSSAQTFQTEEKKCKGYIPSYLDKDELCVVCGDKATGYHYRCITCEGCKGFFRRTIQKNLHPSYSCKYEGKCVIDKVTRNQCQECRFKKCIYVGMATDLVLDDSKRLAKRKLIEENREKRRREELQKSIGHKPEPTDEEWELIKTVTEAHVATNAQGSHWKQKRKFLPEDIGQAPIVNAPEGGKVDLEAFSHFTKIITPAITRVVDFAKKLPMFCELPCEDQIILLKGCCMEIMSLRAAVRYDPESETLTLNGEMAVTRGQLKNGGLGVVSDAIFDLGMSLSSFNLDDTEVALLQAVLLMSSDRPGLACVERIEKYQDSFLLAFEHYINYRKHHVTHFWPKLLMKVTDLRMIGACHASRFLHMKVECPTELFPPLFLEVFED

COc1cc(-c2ccc(N)c(OC)c2)ccc1N
active: Potency [15] 37.6 µM
inactive: Potency [1] | Potency [2] | outcome [3] | outcome [4] | outcome [5] | Potency [6] | caspase-3 activation [7] -1.4% | Potency [8] | Potency [9] | Potency [10] | Potency [11] | Potency [12] | activity change % (negative = inhibition) [13] 4.52% and 5.28% and -5.71% | activation [14] 0.265% and -0.413% and 0.709% | max response [16] -3.45% and -1.48% and -1.31%

N#CCCC#N
inactive: Potency [17] | Potency [1] | outcome [3] | outcome [4] | outcome [18] | Potency [6] | caspase-3 activation [7] 1.14% | Potency [8] | Potency [9] | Potency [10] | Potency [11] | Potency [19] | Potency [12] | activity change % (negative = inhibition) [13] 5.23% | activation [14] -0.196% | max response [16] -2.27%

CCC(Cl)[N+](=O)[O-] (centres undefined)
inactive: Potency [17] | Potency [1] | Potency [2] | outcome [3] | outcome [5] | outcome [18] | caspase-3 activation [7] -0.0531% | Potency [8] | Potency [9] | Potency [10] | Potency [11] | Potency [19] | Potency [12] | activity change % (negative = inhibition) [13] -30.2% | activation [14] -1.08% | Potency [15] | Potency [20] | max response [16] 11.6%

CC(C)Br
inactive: Potency [17] | Potency [1] | Potency [2] | outcome [3] | outcome [4] | outcome [5] | outcome [18] | Potency [6] | caspase-3 activation [7] -2.59% | Potency [8] | Potency [9] | Potency [10] | Potency [11] | Potency [19] | Potency [12] | activation [14] -2.41% | Potency [15] | Potency [20] | max response [16] -8.27%

Nc1ccc([N+](=O)[O-])cc1N
inactive: Potency [2] | outcome [4] | outcome [5] | outcome [18] | Potency [6] | caspase-3 activation [7] 0.611% | Potency [8] | Potency [9] | Potency [10] | Potency [11] | Potency [19] | Potency [12] | activity change % (negative = inhibition) [13] 8.39% and -11.3% | activation [14] -2.47% | Potency [20] | max response [16] -9.77% and -2.05%

c1ccc(N=NNc2ccccc2)cc1
inactive: Potency [17] | Potency [2] | outcome [3] | outcome [4] | outcome [18] | caspase-3 activation [7] -0.924% | Potency [8] | Potency [10] | Potency [11] | Potency [19] | Potency [12] | activity change % (negative = inhibition) [13] 0.0148% | activation [14] -4.25% and -0.499% | max response [16] -1.28% and 2.45%

N#CC(Br)Br
inactive: Potency [1] | Potency [2] | outcome [3] | outcome [4] | outcome [5] | caspase-3 activation [7] 5.88% | Potency [8] | Potency [19] | activity change % (negative = inhibition) [13] 17% | Potency [15] | Potency [20] | max response [16] -1.13%

CC(C)(COCC1CO1)COCC1CO1 (centres undefined)
inactive: Potency [2] | outcome [4] | outcome [5] | outcome [18] | caspase-3 activation [7] 0.0543% | Potency [8] | Potency [9] | Potency [10] | Potency [11] | Potency [12] | activity change % (negative = inhibition) [13] -13.4% | activation [14] 6.6% | Potency [15] | Potency [20] | max response [16] -0.497%
active: activity change, negative = cytotoxicity [17] -105%

Nc1cc(Cl)ccc1O
active: viability change, negative = cytotoxic [1] -87.6% | Potency [15] 29.8 µM | Potency [20] 33.5 µM
inactive: Potency [2] | outcome [3] | outcome [4] | outcome [5] | outcome [18] | Potency [6] | caspase-3 activation [7] 4.86% | Potency [8] | Potency [9] | Potency [10] | Potency [19] | activation [14] -1.47% | max response [16] 0.902%

CC(C)[N+](=O)[O-]
inactive: Potency [17] | Potency [1] | Potency [2] | outcome [3] | outcome [4] | outcome [5] | outcome [18] | Potency [6] | caspase-3 activation [7] -0.5% | Potency [8] | Potency [11] | Potency [19] | Potency [12] | activity change % (negative = inhibition) [13] 5.36% | activation [14] -2.67%

O=C(O)C(Br)Br
inactive: Potency [17] | outcome [3] | outcome [4] | outcome [18] | Potency [6] | caspase-3 activation [7] -1.18% | Potency [8] | Potency [9] | Potency [19] | activity change % (negative = inhibition) [13] 8.3% | activation [14] 6.12% | Potency [15] | Potency [20] | max response [16] 14.7%

C=CC(=O)OCC(C)C
inactive: Potency [17] | Potency [1] | Potency [2] | outcome [3] | outcome [4] | outcome [5] | outcome [18] | Potency [6] | caspase-3 activation [7] -0.317% | Potency [9] | Potency [10] | Potency [11] | Potency [19] | Potency [12] | activity change % (negative = inhibition) [13] -1.18% | activation [14] -0.853% | max response [16] 3.76%

C=CC(=O)OCCO
active: Potency [17] 31.6 µM
inactive: Potency [2] | outcome [3] | outcome [4] | outcome [5] | Potency [6] | caspase-3 activation [7] 2.01% | Potency [10] | Potency [12] | activity change % (negative = inhibition) [13] 12.5% | activation [14] 1.07% | Potency [15] | Potency [20] | max response [16] 5.17%

O=[N+]([O-])c1cc(Cl)c(Cl)c(Cl)c1
inactive: Potency [1] | Potency [2] | outcome [3] | outcome [4] | outcome [5] | Potency [6] | caspase-3 activation [7] 2.74% | Potency [9] | Potency [10] | Potency [11] | Potency [12] | activity change % (negative = inhibition) [13] 3.05% | activation [14] -1.35% | Potency [15] | Potency [20] | max response [16] -4.23%
active: activity change, negative = cytotoxicity [17] -119% | Potency [8] 25.1 µM

CCCCC(CC)COC(=O)c1ccc(C(=O)OCC(CC)CCCC)c(C(=O)OCC(CC)CCCC)c1 (centres undefined)
inactive: Potency [17] | Potency [1] | Potency [2] | outcome [3] | outcome [4] | outcome [5] | outcome [18] | Potency [6] | caspase-3 activation [7] 16.8% | Potency [8] | Potency [9] | Potency [10] | Potency [11] | Potency [19] | Potency [12] | activity change % (negative = inhibition) [13] 11.5% | activation [14] -1.5% | max response [16] -3.57%
